# Test results as given in PubChem BioAssay (Tox21).
# Inconclusive results are not listed. Entries that show only a call come without a potency. Unmarked numbers belong to inactive results. The source made the active and inactive calls. Unless noted, calls come from the whole dose curve; as a rule, active = well fitted curve in the direction sought with a large enough effect in the repeat runs; inconclusive = weak or mixed curves; inactive = no such curve, though single readings can be large; an effect the other way counts as inactive or inconclusive.
# Assays:
# [1] = qHTS assay to identify small molecule antagonists of the thyroid receptor (TR) signaling pathway (AID 743065); note: series mostly up to about 70 µM; nearly all actives have a fitted effect of over 55% in size
# In short: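 GH3.TRE-Luc rat pituitary cells (two TREs driving luciferase) were dosed with compound, then stimulated with 1 nM T3 (final) for 23.5 h at 37 C. ONE-Glo luminescence was the read-out, with CellTiter-Fluor fluorescence as the cytotoxicity counter-screen.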
# [2] = system: thyroid hormone receptor (rat, GH3 cells); test: qHTS assay to identify small molecule agonists of the thyroid receptor (TR) signaling pathway (AID 743066; calls by dose curve)
# [3] = molecular target: Estrogen receptor (Homo sapiens) (UniProt P03372); test: qHTS assay to identify small molecule antagonists of the estrogen receptor alpha (ER-alpha) signaling pathway (AID 743069; active = well fitted curve in the direction sought with a large enough effect in the signal ratio in the repeat runs, not every such curve was filed as active; the % refers to the signal ratio)
# Sequence of Estrogen receptor (Homo sapiens) (P03372 whole entry, looked up): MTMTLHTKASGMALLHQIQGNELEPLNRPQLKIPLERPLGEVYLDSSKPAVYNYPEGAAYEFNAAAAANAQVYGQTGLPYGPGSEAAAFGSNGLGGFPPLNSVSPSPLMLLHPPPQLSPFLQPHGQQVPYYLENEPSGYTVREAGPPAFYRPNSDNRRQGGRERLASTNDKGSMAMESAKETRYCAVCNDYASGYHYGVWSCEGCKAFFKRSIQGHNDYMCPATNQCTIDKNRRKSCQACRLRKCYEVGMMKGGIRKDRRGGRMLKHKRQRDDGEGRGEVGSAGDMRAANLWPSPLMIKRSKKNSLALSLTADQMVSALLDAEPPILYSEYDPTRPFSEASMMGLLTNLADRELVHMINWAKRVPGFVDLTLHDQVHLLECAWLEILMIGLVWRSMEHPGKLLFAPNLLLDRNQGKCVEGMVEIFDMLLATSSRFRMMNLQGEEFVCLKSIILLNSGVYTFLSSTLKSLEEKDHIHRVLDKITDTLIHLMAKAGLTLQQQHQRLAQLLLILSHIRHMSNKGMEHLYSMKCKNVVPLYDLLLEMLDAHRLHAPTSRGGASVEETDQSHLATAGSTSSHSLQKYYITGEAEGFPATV
# In short: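 Beta-lactamase FRET fluorescence is read after 2 hr at room temperature with LiveBLAzer B/G substrate. Before that, ER-alpha-bla HEK293 cells sit 4 hr after plating, then receive compound plus 17beta-estradiol and incubate 18 hr at 37C.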
# [4] = qHTS assay to identify small molecule antagonists of the estrogen receptor alpha (ER-alpha) signaling pathway - cell viability counter screen (AID 743074; calls by dose curve;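 note: HEK293 cells carrying ER-alpha-UAS-bla reporter stimulated with 17beta-estradiol; nearly all actives have a fitted effect of over 45% in size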)
# [5] = molecular target: Estrogen receptor (Homo sapiens) (UniProt P03372); test: qHTS assay to identify small molecule agonists of the estrogen receptor alpha (ER-alpha) signaling pathway (AID 743075; calls by dose curve;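 note: HEK293 GripTite cells with ER-alpha and UAS-driven beta-lactamase reporter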)
# [6] = molecular target: Estrogen receptor (Homo sapiens) (UniProt P03372); test: qHTS assay to identify small molecule agonists of the estrogen receptor alpha (ER-alpha) signaling pathway using the BG1 cell line (AID 743079); note: nearly all actives have a fitted effect of over 20% in size
# [7] = qHTS assay to identify small molecule antagonists of the estrogen receptor alpha (ER-alpha) signaling pathway using the BG1 cell line (AID 743080; calls by dose curve;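 note: BG1 cells stimulated with 17beta-estradiol alongside compound; nearly all actives have a fitted effect of over 25% in size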; note: potency is the fitted concentration of half-maximal effect)
# In short: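 Endogenous full-length ER-alpha in BG1-Luc-4E2 cells drives a stably integrated 4×ERE luciferase gene; compounds were tested against 17beta-estradiol over 21.5 h, with luminescence and multiplexed viability fluorescence recorded.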
# [8] = qHTS assay to identify small molecule antagonists of the estrogen receptor alpha (ER-alpha) signaling pathway using the BG1 cell line - cell viability counter screen (AID 743081);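 note: compound given together with 17beta-estradiol as the ER stimulus; series mostly up to about 70 µM; nearly all actives have a fitted effect of over 45% in size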
# Aromatase (Homo sapiens) = Aromatase (Homo sapiens) (UniProt P11511); test: qHTS assay to identify aromatase inhibitors (AID 743083); note: series mostly up to about 70 µM; nearly all actives have a fitted effect of over 55% in size
# Sequence of Aromatase (Homo sapiens) (P11511 whole entry, looked up): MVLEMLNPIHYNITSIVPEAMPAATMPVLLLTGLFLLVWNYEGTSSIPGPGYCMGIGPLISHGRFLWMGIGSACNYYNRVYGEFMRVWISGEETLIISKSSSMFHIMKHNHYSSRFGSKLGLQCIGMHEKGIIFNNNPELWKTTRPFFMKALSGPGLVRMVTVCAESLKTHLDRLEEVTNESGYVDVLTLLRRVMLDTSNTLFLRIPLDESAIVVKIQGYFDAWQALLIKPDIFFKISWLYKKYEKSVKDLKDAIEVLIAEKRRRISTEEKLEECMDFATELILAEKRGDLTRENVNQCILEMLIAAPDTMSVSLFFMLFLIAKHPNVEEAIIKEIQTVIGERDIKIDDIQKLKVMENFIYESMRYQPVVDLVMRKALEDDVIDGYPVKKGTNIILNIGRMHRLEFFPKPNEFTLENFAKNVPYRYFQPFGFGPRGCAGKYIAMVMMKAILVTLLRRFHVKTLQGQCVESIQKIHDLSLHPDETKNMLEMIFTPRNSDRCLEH
# [9] = qHTS assay to identify aromatase inhibitors - cell viability counter screen (AID 743084);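 note: cells stimulated with testosterone during compound exposure; nearly all actives have a fitted effect of over 55% in size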
# [10] = molecular target: Aryl hydrocarbon receptor (Homo sapiens) (UniProt P35869); test: qHTS assay to identify small molecule that activate the aryl hydrocarbon receptor (AhR) signaling pathway (AID 743085);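 note: HG2L7.5c1 human HepG2 liver cells with stably integrated DRE-driven firefly reporter; series mostly up to about 70 µM; nearly all actives have a fitted effect of over 15% in size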
# Sequence of Aryl hydrocarbon receptor (Homo sapiens) (P35869 whole entry, looked up): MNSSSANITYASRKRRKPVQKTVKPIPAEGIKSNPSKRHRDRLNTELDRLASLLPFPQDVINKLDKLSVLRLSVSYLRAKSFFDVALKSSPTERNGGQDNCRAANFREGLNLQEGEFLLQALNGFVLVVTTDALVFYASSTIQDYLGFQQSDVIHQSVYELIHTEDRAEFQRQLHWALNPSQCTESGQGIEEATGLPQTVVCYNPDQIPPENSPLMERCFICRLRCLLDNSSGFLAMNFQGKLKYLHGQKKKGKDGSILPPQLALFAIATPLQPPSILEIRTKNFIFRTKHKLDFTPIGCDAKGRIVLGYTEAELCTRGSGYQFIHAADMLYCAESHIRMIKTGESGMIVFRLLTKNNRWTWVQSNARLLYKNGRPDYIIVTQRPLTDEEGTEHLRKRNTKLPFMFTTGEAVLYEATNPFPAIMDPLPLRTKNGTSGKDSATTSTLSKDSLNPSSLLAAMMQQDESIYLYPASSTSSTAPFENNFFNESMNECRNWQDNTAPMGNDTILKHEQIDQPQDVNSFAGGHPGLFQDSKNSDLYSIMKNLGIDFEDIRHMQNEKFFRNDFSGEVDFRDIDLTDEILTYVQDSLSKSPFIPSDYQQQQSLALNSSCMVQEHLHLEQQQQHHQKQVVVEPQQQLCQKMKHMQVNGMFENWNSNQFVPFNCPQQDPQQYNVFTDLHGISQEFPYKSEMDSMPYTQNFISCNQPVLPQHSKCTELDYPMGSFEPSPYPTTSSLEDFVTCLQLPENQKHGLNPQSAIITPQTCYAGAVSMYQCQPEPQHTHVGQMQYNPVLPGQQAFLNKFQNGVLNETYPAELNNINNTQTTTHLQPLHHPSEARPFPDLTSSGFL
# In short: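 Measured in HG2L7.5c1 cells: CellTiter-Fluor signal (30 min incubation, 37C) for viability, then luciferase luminescence (30 min, room temperature). Compound contact time was 24 h at 37C, following a 5 h pre-incubation.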
# [11] = qHTS assay to identify small molecule that activate the aryl hydrocarbon receptor (AhR) signaling pathway - cell viability counter screen (AID 743086);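 note: HepG2 liver cells carrying the AhR DRE luciferase reporter; series mostly up to about 70 µM; nearly all actives have a fitted effect of over 45% in size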
# In short: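 HepG2-AhR-luc (HG2L7.5c1) cells, 4000/well, treated 24 h at 37 C with compound; viability measured as CellTiter-Fluor fluorescence after 30 min in the same wells as the luciferase read.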
# [12] = molecular target: Peroxisome proliferator-activated receptor gamma (Homo sapiens) (UniProt P37231); test: qHTS assay to identify small molecule agonists of the peroxisome proliferator-activated receptor gamma (PPARg) signaling pathway (AID 743094; active = well fitted activation curve with a large enough effect in the signal ratio in the repeat runs, not every such curve was filed as active; the % refers to the signal ratio)
# Sequence of Peroxisome proliferator-activated receptor gamma (Homo sapiens) (P37231 whole entry, looked up): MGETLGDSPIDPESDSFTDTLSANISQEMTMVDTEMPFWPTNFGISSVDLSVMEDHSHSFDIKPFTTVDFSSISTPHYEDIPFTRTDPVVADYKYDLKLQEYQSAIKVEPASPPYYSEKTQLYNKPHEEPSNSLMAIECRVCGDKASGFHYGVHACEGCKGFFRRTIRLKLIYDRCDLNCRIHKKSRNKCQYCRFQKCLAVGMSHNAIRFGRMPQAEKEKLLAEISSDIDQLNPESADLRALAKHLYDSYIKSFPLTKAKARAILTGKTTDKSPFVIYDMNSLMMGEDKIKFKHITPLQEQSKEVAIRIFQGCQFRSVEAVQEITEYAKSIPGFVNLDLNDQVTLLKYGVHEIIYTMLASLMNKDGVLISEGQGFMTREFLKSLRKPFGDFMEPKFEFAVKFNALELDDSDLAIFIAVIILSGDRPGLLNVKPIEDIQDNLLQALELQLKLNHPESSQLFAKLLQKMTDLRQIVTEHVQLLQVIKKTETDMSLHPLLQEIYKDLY
# In short: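 Cells from the PPARg UAS-bla HEK293H line are plated and incubated 5 h at 37C. Compounds in DMSO are pinned in and left 17 h at 37C. LiveBLAzer B/G substrate is then added for 1 h at room temperature before fluorescence is measured.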
# [13] = molecular target: Peroxisome proliferator-activated receptor gamma (Homo sapiens) (UniProt P37231); test: qHTS assay to identify small molecule antagonists of the peroxisome proliferator-activated receptor gamma (PPARg) signaling pathway (AID 743191; calls by dose curve; note: series mostly up to about 63 µM; nearly all actives have a fitted effect of over 30% in size)
# In short: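 GeneBLAzer PPARg UAS-bla HEK293H cells, 5 h post-plating, exposed to compounds 17 h at 37C. LiveBLAzer B/G FRET substrate added for 1 h at room temperature; beta-lactamase reporter read by fluorescence intensity.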
# [14] = qHTS assay to identify small molecule antagonists of the peroxisome proliferator-activated receptor gamma (PPARg) signaling pathway - cell viability counter screen (AID 743194); note: nearly all actives have a fitted effect of over 55% in size
# In short: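 Cytotoxicity counter screen in PPARg-bla HEK293H cells, same wells as reporter assay. Compounds plus 50 nM rosiglitazone (final) for 17 h at 37 C, then viability read by CellTiter-Glo luminescence.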
# [15] = qHTS assay for small molecule agonists of the antioxidant response element (ARE) signaling pathway (AID 743202; active = well fitted activation curve with a large enough effect in the signal ratio in the repeat runs, not every such curve was filed as active; the % refers to the signal ratio)
# In short: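 HepG2 ARE-bla reporter line, 2,000 cells/well; 5 h preincubation 37 C/5% CO2; compound (DMSO) 16 h 37 C; B/G FRET substrate 2 h RT; fluorescence intensity.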
# [16] = qHTS assay to identify small molecule agonists of the peroxisome proliferator-activated receptor delta (PPARd) signaling pathway - cell viability counter screen (AID 743211); note: nearly all actives have a fitted effect of over 55% in size
# In short: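 Following 5 h plating at 37 C and 5% CO2, PPARd UAS-bla HEK293H cells took up test compounds for 17 h. Viability was quantified by luminescence 30 min after CellTiter-Glo addition at room temperature.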
# [17] = qHTS assay for small molecule agonists of the antioxidant response element (ARE) signaling pathway - cell viability counter screen (AID 743203; calls by dose curve; note: nearly all actives have a fitted effect of over 55% in size)
# In short: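 Cytotoxicity was tested in parallel with the ARE reporter screen. ARE-bla HepG2 cells were exposed to compounds for 16 hrs, and viability was taken from CellTiter-Glo luminescence.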
# [18] = qHTS assay for small molecule activators of the heat shock response signaling pathway - cell viability counter screen (AID 743209); note: nearly all actives have a fitted effect of over 50% in size
# In short: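 Cytotoxicity counter screen run in parallel with the HSE beta-lactamase reporter, using the same wells. HeLa HSE-bla cells received compound for 5 h at 37 C; ATP-based CellTiter-Glo luminescence was measured after 30 min at room temperature.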
# [19] = qHTS assay for small molecule activators of the heat shock response signaling pathway (AID 743210; active = well fitted activation curve with a large enough effect in the signal ratio in the repeat runs, with a control signal flat, not every such curve was filed as active; the % refers to the signal ratio;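 note: HeLa cells with beta-lactamase reporter driven by heat shock elements; series mostly up to about 63 µM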)
# In short: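 Beta-lactamase reporter read-out: FRET substrate fluorescence after 2.5 h at RT, following 5 h compound treatment at 37 C of HeLa cells carrying HSE-driven bla reporter; quantitative HTS format.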
SMILES,Potency [1],Potency [2],outcome [3],Potency [4],Potency [5],Potency [6],Potency [7],outcome [8],Potency (Aromatase (Homo sapiens)),outcome [9],Potency [10],outcome [11],outcome [12],outcome [13],outcome [14],Potency [15],outcome [16],outcome [17],Potency [18],outcome [19]
Cc1cc(C)c(N)c(Cl)c1,inactive,inactive,inactive,inactive,inactive,inactive,inactive,inactive,inactive,inactive,inactive,inactive,inactive,inactive,inactive,inactive,inactive,–,–,–
CCCCN(CCCC)CCCCCCN(CCCC)CCCC,inactive,inactive,inactive,inactive,inactive,inactive,inactive,inactive,inactive,inactive,inactive,–,inactive,inactive,inactive,inactive,–,inactive,inactive,inactive
CC(CC(=O)Cl)CC(C)(C)C (configuration not stated),inactive,inactive,inactive,inactive,inactive,inactive,inactive,inactive,inactive,inactive,inactive,inactive,inactive,inactive,inactive,inactive,inactive,inactive,–,–
C/C=C(\C)C(=O)OC/C=C(\C)CCC=C(C)C,inactive,inactive,inactive,inactive,inactive,inactive,inactive,inactive,inactive,inactive,inactive,inactive,inactive,inactive,inactive,inactive,inactive,inactive,–,–
COc1cc2nc(N3CCN(C(=O)C4CCCO4)CC3)nc(N)c2cc1OC (configuration not stated),inactive,inactive,inactive,inactive,inactive,inactive,inactive,inactive,inactive,inactive,inactive,inactive,–,inactive,inactive,inactive,inactive,inactive,inactive,inactive
Cc1ccc(O)c([N+](=O)[O-])c1,inactive,inactive,inactive,inactive,inactive,inactive,inactive,inactive,inactive,inactive,inactive,–,inactive,inactive,inactive,inactive,inactive,–,inactive,inactive
C=CCCCCCCCCCCCCCC,inactive,inactive,inactive,inactive,inactive,inactive,inactive,inactive,inactive,inactive,inactive,inactive,–,inactive,inactive,–,inactive,inactive,–,inactive
CC(C)(C)C(=O)NCCCC(=O)O,inactive,inactive,inactive,inactive,inactive,inactive,inactive,inactive,inactive,inactive,inactive,inactive,–,–,–,inactive,inactive,inactive,inactive,inactive
CC(=O)Nc1ccc(OCCOCCOc2ccc(NC(C)=O)cc2)cc1,inactive,inactive,inactive,inactive,inactive,inactive,inactive,inactive,inactive,inactive,inactive,inactive,inactive,inactive,–,inactive,inactive,–,–,–
CCC(=O)OCCOc1ccccc1,inactive,inactive,inactive,inactive,inactive,inactive,inactive,inactive,inactive,inactive,inactive,inactive,inactive,inactive,inactive,–,inactive,inactive,inactive,inactive
CCCCN=C(N)N=C(N)N,inactive,inactive,inactive,inactive,inactive,inactive,16.8 µM (active),inactive,inactive,inactive,inactive,inactive,inactive,inactive,inactive,–,–,inactive,inactive,inactive
NS(=O)(=O)c1cc2c(cc1C(F)(F)F)NCNS2(=O)=O,inactive,inactive,inactive,inactive,inactive,inactive,inactive,inactive,inactive,inactive,inactive,inactive,inactive,–,inactive,–,inactive,inactive,inactive,inactive
C[Si](C)(C)O[Si](O)(O)O,inactive,inactive,inactive,inactive,inactive,inactive,inactive,inactive,inactive,inactive,inactive,inactive,inactive,–,inactive,inactive,inactive,–,inactive,–
CC(O)C(CO)C(C)O (configuration not stated),inactive,inactive,inactive,inactive,inactive,inactive,inactive,inactive,inactive,inactive,inactive,inactive,–,inactive,–,inactive,inactive,inactive,inactive,inactive
CC(C)(C)C(=O)CCc1ccc(Cl)cc1,inactive,inactive,inactive,inactive,inactive,inactive,inactive,inactive,inactive,inactive,inactive,inactive,inactive,inactive,inactive,inactive,inactive,inactive,–,inactive
